Source: PubChem BioAssay AID1159580 (chemical genetic matrix, 2015)
Several values for one entry are separate records, joined by “and”; a condition that tells them apart may be missing. Equal values may be shown once. Among all 5,500 compounds or so, about 2,000 (36%) were called active. Another 18% or so got no clear call; they are omitted. No stated cut-off is given here; in the data, active means normalized growth mostly below about 0.91 (no sharp cut-off); inconclusive means no clear call, values can overlap the other calls; inactive means mostly above about 0.92. The list shows a part of the results.

Experiment: chemical genetic growth profiling, strain panel (AID 1159580);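 further: tested at 20 µM; growth read once vehicle control cultures reached saturation at 30 °C; 1 = growth at the plate median or of vehicle wells; lower values mean less growth of the strain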
Settings: growth OD

Measured: normalized growth

Cc1ccc(S(=O)(=O)NC(=O)NN2CCCCCC2)cc1
inactive: S. cerevisiae deletion strains, locus YJR075W, strain HOC1, hits give low values 1.03 | S. cerevisiae deletion strains, locus YKL009W, strain mrt4, hits give low values 1.03 | S. cerevisiae deletion strains, locus YKL068W, hits give low values 0.988 | S. cerevisiae deletion strains, locus YKL085W, strain MDH1 (second series), hits give low values 0.977 | S. cerevisiae deletion strains, locus YKL085W, strain MDH1, hits give low values 0.977 | S. cerevisiae deletion strains, locus YKL160W, strain elf1, hits give low values 0.957 | S. cerevisiae deletion strains, locus YKL190W, strain CNB1, hits give low values 1 | S. cerevisiae deletion strains, locus YKR001C, strain vps1, hits give low values 0.981 | S. cerevisiae deletion strains, locus YKR026C, strain gcn3, hits give low values 0.992 | S. cerevisiae deletion strains, locus YKR091W, strain srl3, hits give low values 0.983 | S. cerevisiae deletion strains, locus YLL001W, strain dnm1, hits give low values 0.982 | S. cerevisiae deletion strains, locus YLL026W, hits give low values 0.995 | S. cerevisiae deletion strains, locus YLL041C, strain sdh2, hits give low values 0.99 | S. cerevisiae deletion strains, locus YLR027C, strain aat2, hits give low values 0.99 | S. cerevisiae deletion strains, locus YLR039C, strain RIC1, hits give low values 0.954 | S. cerevisiae deletion strains, locus YLR058C, strain SHM2, hits give low values 0.992 | S. cerevisiae deletion strains, locus YLR102C, strain apc9, hits give low values 0.985 | S. cerevisiae deletion strains, locus YLR113W, strain HOG1, hits give low values 1.03 | S. cerevisiae deletion strains, locus YLR221C, strain rsa3, hits give low values 1.02 | S. cerevisiae deletion strains, locus YLR258W, strain gsy2, hits give low values 0.98 | S. cerevisiae deletion strains, locus YLR262C, strain YPT6 (second series), hits give low values 0.961 | S. cerevisiae deletion strains, locus YLR262C, strain YPT6, hits give low values 0.962 | S. cerevisiae deletion strains, locus YLR268W, strain sec22, hits give low values 0.983 | S. cerevisiae deletion strains, locus YLR320W, strain mms22, hits give low values 0.996 | S. cerevisiae deletion strains, locus YLR330W, strain CHS5, hits give low values 0.994 | S. cerevisiae deletion strains, locus YLR342W, strain FKS1 (second series), hits give low values 0.941 | S. cerevisiae deletion strains, locus YLR342W, strain FKS1, hits give low values 0.987 | S. cerevisiae deletion strains, locus YLR357W, strain rsc2, hits give low values 0.928 | S. cerevisiae deletion strains, locus YLR370C, strain arc18, hits give low values 0.968 | S. cerevisiae deletion strains, locus YLR371W, strain rom2, hits give low values 0.977 | S. cerevisiae deletion strains, locus YLR384C, strain iki3, hits give low values 0.992 | S. cerevisiae deletion strains, locus YLR418C, strain cdc73, hits give low values 0.989 | S. cerevisiae deletion strains, locus YML016C, strain PPZ1, hits give low values 0.991 | S. cerevisiae deletion strains, locus YML032C, strain rad52, hits give low values 0.992 | S. cerevisiae deletion strains, locus YML120C, strain ndi1, hits give low values 1 | S. cerevisiae deletion strains, locus YML124C, strain tub3, hits give low values 0.988 | S. cerevisiae deletion strains, locus YMR058W, strain fet3, hits give low values 0.994 | S. cerevisiae deletion strains, locus YMR078C, strain ctf18, hits give low values 0.968 | S. cerevisiae deletion strains, locus YMR125W, strain sto1, hits give low values 0.988 | S. cerevisiae deletion strains, locus YMR129W, hits give low values 0.987 | S. cerevisiae deletion strains, locus YMR205C, strain PFK2, hits give low values 1.01 | S. cerevisiae deletion strains, locus YMR223W, strain ubp8, hits give low values 0.97 | S. cerevisiae deletion strains, locus YMR231W, strain pep5, hits give low values 0.986 | S. cerevisiae deletion strains, locus YMR263W, strain SAP30, hits give low values 0.998 | S. cerevisiae deletion strains, locus YMR307W, strain GAS1, hits give low values 0.956 and 1 | S. cerevisiae deletion strains, locus YNL067W, strain RPL9B, hits give low values 1.02 | S. cerevisiae deletion strains, locus YNL071W, strain lat1, hits give low values 0.99 | S. cerevisiae deletion strains, locus YNL128W, strain TEP1, hits give low values 0.988 | S. cerevisiae deletion strains, locus YNL153C, strain GIM3, hits give low values 1.05 and 1 | S. cerevisiae deletion strains, locus YNL175C, strain NOP13, hits give low values 0.991 | S. cerevisiae deletion strains, locus YNL183C, strain NPR1, hits give low values 0.946 | S. cerevisiae deletion strains, locus YNL197C, strain WHI3, hits give low values 0.974 | S. cerevisiae deletion strains, locus YNL209W, strain ssb2, hits give low values 0.968 | S. cerevisiae deletion strains, locus YNL224C, strain SQS1, hits give low values 1 | S. cerevisiae deletion strains, locus YNL233W, strain BNI4, hits give low values 1.04 | S. cerevisiae deletion strains, locus YNL248C, strain rpa49, hits give low values 0.961 | S. cerevisiae deletion strains, locus YNL250W, strain rad50, hits give low values 0.949 | S. cerevisiae deletion strains, locus YNL271C, strain bni1, hits give low values 0.983 | S. cerevisiae deletion strains, locus YNL298W, strain CLA4, hits give low values 0.965 | S. cerevisiae deletion strains, locus YNL307C, strain MCK1, hits give low values 0.983 | S. cerevisiae deletion strains, locus YNL322C, strain KRE1 (second series), hits give low values 0.965 | S. cerevisiae deletion strains, locus YNL322C, strain KRE1, hits give low values 1 | S. cerevisiae deletion strains, locus YNR049C, strain mso1, hits give low values 0.967 | S. cerevisiae deletion strains, locus YNR052C, strain pop2, hits give low values 0.974 | S. cerevisiae deletion strains, locus YOL006C, strain TOP1, hits give low values 1.02 | S. cerevisiae deletion strains, locus YOL012C, strain htz1 1.06 | S. cerevisiae deletion strains, locus YOL147C, strain pex11, hits give low values 0.975 | S. cerevisiae deletion strains, locus YOR001W, strain rrp6, hits give low values 1.03 | S. cerevisiae deletion strains, locus YOR061W, strain CKA2, hits give low values 0.994 | S. cerevisiae deletion strains, locus YOR069W, strain VPS5, hits give low values 0.994 | S. cerevisiae deletion strains, locus YOR070C, strain gyp1, hits give low values 0.979 | S. cerevisiae deletion strains, locus YOR080W, strain dia2, hits give low values 0.979 | S. cerevisiae deletion strains, locus YOR083W, strain WHI5 (second series), hits give low values 0.971 | S. cerevisiae deletion strains, locus YOR083W, strain WHI5, hits give low values 0.927 | S. cerevisiae deletion strains, locus YOR106W, strain vam3, hits give low values 0.984 | S. cerevisiae deletion strains, locus YOR136W, strain idh2, hits give low values 0.984 | S. cerevisiae deletion strains, locus YOR144C, strain elg1, hits give low values 0.974 | S. cerevisiae deletion strains, locus YOR184W, strain ser1, hits give low values 1 | S. cerevisiae deletion strains, locus YOR231W, strain MKK1, hits give low values 1 | S. cerevisiae deletion strains, locus YOR265W, strain rbl2, hits give low values 1 | S. cerevisiae deletion strains, locus YOR270C, strain vph1, hits give low values 1.02 | S. cerevisiae deletion strains, locus YOR290C, strain snf2, hits give low values 0.957 | S. cerevisiae deletion strains, locus YOR316C, strain cot1, hits give low values 0.992 | S. cerevisiae deletion strains, locus YPL051W, strain arl3, hits give low values 0.969 | S. cerevisiae deletion strains, locus YPL078C, strain atp4, hits give low values 0.98 | S. cerevisiae deletion strains, locus YPL106C, strain sse1, hits give low values 0.957 | S. cerevisiae deletion strains, locus YPL240C, strain hsp82, hits give low values 0.988 | S. cerevisiae deletion strains, locus YPL241C, strain CIN2, hits give low values 0.999 | S. cerevisiae deletion strains, locus YPL256C, strain CLN2, hits give low values 1.01 | S. cerevisiae deletion strains, locus YPR119W, strain clb2, hits give low values 0.983 | S. cerevisiae deletion strains, locus YPR141C, strain kar3, hits give low values 0.976 | S. cerevisiae deletion strains, locus YPR163C, strain tif3, hits give low values 0.982 | S. cerevisiae deletion strains, locus YPR167C, strain met16, hits give low values 0.991 | S. cerevisiae deletion strains, strain wtn01, hits give low values 1.01 | S. cerevisiae strains, strain wild type, hits give low values 1
